AmpC detergent: inhibitors of E. coli AmpC beta-lactamase with detergent | P00811 | AmpC hydrolysis of nitrocefin, absorbance 480 nm, 0.01% Triton | Potency, µM (series often up to 114 µM), for the others: top-dose activity change, negative = inhibition, actives largely listed as inhibitors | 370,000 tested, 0.041% active;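 further: 0% = no-compound wells and -100% = no-enzyme wells; nearly all actives have a fitted effect of over 25% in size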
Target sequence (P00811 whole entry, looked up): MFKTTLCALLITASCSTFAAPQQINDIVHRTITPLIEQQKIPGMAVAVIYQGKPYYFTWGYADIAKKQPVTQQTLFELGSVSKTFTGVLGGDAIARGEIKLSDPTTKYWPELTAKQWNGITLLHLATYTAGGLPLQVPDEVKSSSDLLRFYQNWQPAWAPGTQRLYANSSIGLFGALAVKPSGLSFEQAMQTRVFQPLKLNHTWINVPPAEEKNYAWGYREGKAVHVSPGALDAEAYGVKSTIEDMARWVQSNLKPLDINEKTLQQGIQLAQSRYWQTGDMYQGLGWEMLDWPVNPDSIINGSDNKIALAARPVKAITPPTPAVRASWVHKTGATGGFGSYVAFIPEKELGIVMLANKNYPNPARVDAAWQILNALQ
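AmpC (5.3 nM in the dispensed reagent) in 20 mM phosphate pH 7.0 with 0.01% (detergent screen) or 0.0001% Triton X-100 was preincubated with compounds for 15 min at room temperature. Nitrocefin was then added from an 800 uM solution, and hydrolysis was followed at 480 nm.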
FMDV antiviral: foot and mouth disease virus antiviral activity; FMDV antiviral cell-based qHTS; Potency, µM (highest dose often 57.9 µM), for inactives: at the highest dose activity change, negative = inhibition, hits mostly inhibitors; 410,000 tested, 1.2% active; AID 1159524; calls by dose curve; tested in HEK293T cells; further: read-out not given here; nearly all actives have a fitted effect of over 45% in size
AMA1-RON2 inh: AMA1-RON2 (P. falciparum) interaction inhibition; AlphaScreen AMA1-biotinylated RON2 peptide binding; Potency, µM (highest dose often 58.2 µM), inactives show top-dose activity change, negative = inhibition, usual class: inhibitors; 360,000 tested, 0.2% active; AID 720542;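 further: 0% = vehicle wells and -100% = peptide control; nearly all actives have a fitted effect of over 45% in size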
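AMA1 (3D7) with his tag at 25 nM final met compounds first, then biotinylated RON2 peptide at 25 nM; detection used donor plus acceptor beads, 10 µg/mL apiece, read by AlphaScreen after 30 min at room temperature.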
AmpC inh no detg: AmpC beta-lactamase inhibition without detergent; AmpC nitrocefin hydrolysis, absorbance 480 nm, 0.0001% Triton; Potency, µM (doses to about 57.1 µM), inactives show top-dose activity change, negative = inhibition, most hits filed as inhibitors; 330,000 tested, 0.52% active;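 further: plate controls were no compound for no effect and no enzyme for full effect; nearly all actives have a fitted effect of over 20% in size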
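AmpC (5.3 nM in the dispensed reagent) in 20 mM phosphate pH 7.0 with 0.01% (detergent screen) or 0.0001% Triton X-100 was preincubated with compounds for 15 min at room temperature. Nitrocefin was then added from an 800 uM solution, and hydrolysis was followed at 480 nm.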
Sm TGR inh: blocks Schistosoma mansoni thioredoxin glutathione reductase; Q962Y6; purified TGR, DTNB reduction, TNB absorbance 405 nm; Potency, µM (highest dose often 114 µM), inactives show at the top dose activity change, negative = inhibition, most hits filed as inhibitors; 360,000 tested, 3% active; AID 485364; further: nearly all actives have a fitted effect of over 60% in size
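TGR 20 nM + NADPH 100 uM (dispensed conc.), cpd preinc 15 min RT; start with NADPH (500 uM addition) then DTNB (15 mM addition). Kinetic TNB absorbance, 405 nm filter. Four-parameter Hill fit across titration.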
* hit, by the source's call; ? = inconclusive; · = not tested or not shown; [ ] = remark or other dose. This is a sample that favours compounds with a hit; in the whole collection about 4.1% have one here. Unless noted, the call rests on the fitted dose curve; in most records, active means well fitted curve in the direction sought with a large enough effect; inconclusive means small, poorly fitted or top-dose-only effect, or another doubt; inactive means no such curve, though single readings can be large; an effect the other way counts as inactive or inconclusive. Unless noted, on the % scale 0 is the no-effect control and ±100 the full control effect; potency means the concentration at half of the fitted maximal effect.

SMILES	AmpC detergent	FMDV antiviral	AMA1-RON2 inh	AmpC inh no detg	Sm TGR inh
CCCCOc1ccc(C(O)C(CN2CCCCC2)c2ccccc2)cc1 (centres undefined)	-12%	?	-3%	18%	-6%
CCSc1nc(O)c(C2OC(=O)c3c2ccc(OC)c3OC)c(=O)n1-c1ccccc1 (centres undefined)	?	-7%	-4%	-20%	7.1µM*
COC(=O)C(CC(=O)c1ccc(Br)cc1)n1cccn1 (centres undefined)	-11%	-3%	0%	-4%	4.5µM*
O=C1NC(=O)C(=C/C=C/c2coc3ccc(Br)cc3c2=O)C(=O)N1	9%	·	·	-50%	0.79µM*
O=C(O)c1cccc(Cn2c(Cl)c(/C=N/NC(=O)c3ccccc3)sc2=O)c1	?	-12%	2%	-24%	56µM*
C=CCc1ccccc1OCC(O)CN1CCN(C(=O)OCC)CC1 (centres undefined)	-10%	-14%	-14%	118%	40µM*
S=C(NNc1cccc(Cl)c1)NC1CCCCC1	-1%	39%	6.3µM*	-33%	-16%
Cc1cc(C(=O)CSc2nnc(-c3cccs3)o2)c(C)n1-c1ccccc1	-10%	11µM*	2%	-25%	-16%
O=C1CSC(c2cn(-c3ccccc3)nc2-c2cc3ccccc3o2)N1Cc1ccccc1 (centres undefined)	?	2%	-6%	-16%	-11%
O=C(CCCCCn1c(=O)[nH]c2ccsc2c1=O)NCc1ccccc1	6%	24%	·	·	-1%
Cc1cccc(NC(=O)/C(C#N)=C/c2cn(CC(=O)NCc3ccco3)c3ccccc23)c1C	-12%	0%	0%	14µM*	-10%
Cc1ccc(/C=C2\SC(=S)N(CCC(=O)N3CCCCC3)C2=O)cc1	0%	5%	10%	-16%	5%
O=C(OC[C@H]1O[C@@H](OC(=O)c2cc(O)c(O)c(OC(=O)c3cc(O)c(O)c(O)c3)c2)[C@H](OC(=O)c2cc(O)c(O)c(OC(=O)c3cc(O)c(O)c(O)c3)c2)[C@@H](OC(=O)c2cc(O)c(O)c(OC(=O)c3cc(O)c(O)c(O)c3)c2)[C@@H]1OC(=O)c1cc(O)c(O)c(OC(=O)c2cc(O)c(O)c(O)c2)c1)c1cc(O)c(O)c(OC(=O)c2cc(O)c(O)c(O)c2)c1	?	-12%	·	?	45µM*
Cc1ccccc1NC(=O)c1sc2nc3c(cc2c1N)CCCC3	0%	0%	·	·	0%
Cc1ccc2oc(=O)c3cc(C(=O)Nc4ccc(F)cc4F)sc3c2c1	0%	-29%	·	·	4%
CC1(c2ccc3noc(-c4ccccc4)c3c2)OCCO1	?	16µM*	3%	-14%	-1%
C=CCOc1ccc(C(=O)Nc2ccccc2C(=O)NCc2cccnc2)cc1	-15%	7%	-1%	-13%	40µM*
Cc1cc(C(c2nnnn2Cc2ccccc2)N2CCOCC2)c(C)n1-c1ccc2c(c1)OCO2 (centres undefined)	1%	·	-13%	66%	10µM*
COc1ccc(-c2cc(C(F)(F)F)c(C#N)c(SCC(=O)Nc3ccccc3F)n2)cc1	17%	-14%	·	·	-4%
O=C(NC(=S)Nc1ccccc1)c1csnn1	?	·	11%	-43%	14µM*
CC(C)(C)OC(=O)N1CCC(c2c(C(=O)NCc3ccc4c(c3)OCO4)cnn2-c2ccccc2Cl)CC1	21%	-11%	·	·	2%
CCC(Sc1nc2ncccc2o1)C(=O)Nc1ccc(OC)c(OC)c1 (centres undefined)	21%	-17%	·	·	-4%
Cc1sc2nc(CN(Cc3cccs3)C(=O)NC3CCCCC3)[nH]c(=O)c2c1C	35µM*	-26%	-11%	-9%	-11%
COc1ccc(C2c3sc(=O)[nH]c3SC3C4CCC(C4)C23)cc1OC (centres undefined)	3%	?	-3%	-43%	-1%
COc1ccccc1C(=O)N[C@@H]1c2ccccc2C2(CCN(C(=O)c3ccnn3C)CC2)[C@H]1OC	·	10%	·	·	·
SMILES	AmpC detergent	FMDV antiviral	AMA1-RON2 inh	AmpC inh no detg	Sm TGR inh
O=C1C=C(O)c2c(O)cccc2C1=O	-2%	·	·	-43%	50µM*
CCC1CN(C(=O)Nc2cccc(OC)c2)c2ccccc2O1 (centres undefined)	3%	-19%	·	·	-9%
NNC(=O)c1[nH]c2ccccc2c1-c1ccccc1	-10%	-20%	77%	6.3µM*	10%
CCOC(=O)c1ccccc1NC(=O)CN(c1ccccc1OC)S(=O)(=O)c1ccc(C)cc1	11%	-13%	·	·	6%
CCc1ccc(NCc2cc3ccc(OC)cc3n(CC(=O)Nc3cccc(Cl)c3C)c2=O)cc1	14%	-8%	·	·	-3%
CN(Cc1ccccc1C#N)S(=O)(=O)c1cccs1	-10%	-9%	4%	-17%	7%
COc1ccc(C(C(=O)NC2CCCCC2)N(C(=O)CCl)c2ccc(Cl)cc2)cc1 (centres undefined)	-9%	16µM*	-1%	1%	1.6µM*
CCOC(=O)C1CCN(C(c2cc3ccc(C)cc3[nH]c2=O)c2nnnn2C2CCCCC2)CC1 (centres undefined)	-11%	-19%	-9%	-5%	10µM*
O=C(Cc1ccc(F)cc1)Nc1cccc(-c2nc3cccnc3s2)c1	1%	16%	·	·	1%
C[C@@H](Cc1ccccc1)Nc1ncnc2c1ncn2[C@@H]1O[C@H](CO)[C@@H](O)[C@H]1O	·	19%	·	·	·
Cc1c(-c2nsc(NC(=O)c3cccs3)n2)nnn1-c1ccc(Cl)cc1	1%	34%	·	·	1%
COc1ccc(Nc2nnc(SCC(=O)c3cc4ccccc4o3)s2)cc1	-7%	43%	59%	-50%	5%
CCn1ncc(Br)c1C(=O)Nc1ccccc1C(F)(F)F	1%	-18%	-1%	1%	2%
Cc1cc(C)cc(NC(=O)CCCN2C(=O)COc3ccc(C)cc32)c1	-4%	-23%	·	·	-7%
COC(=O)[C@]12CCCCC=C1N(Cc1cccc3ccccc13)C(=O)[C@H](CC(=O)NCc1ccc(OC)c(OC)c1)C2	·	14µM*	-1%	·	·
CCOc1ccccc1NC(=O)CSc1nnc(-c2ccco2)n1Cc1ccco1	-17%	-12%	-15%	28%	50µM*
CCOc1ccc(CN(C)C(=O)CCl)cc1	?	25µM*	-7%	-11%	16µM*
CC1(C)CC(C#N)(N2CCOCC2)CCO1 (centres undefined)	7%	-7%	-4%	·	13µM*
COc1ccc(N2CC(NC(=O)c3ccc(S(=O)(=O)N4CCOCC4)cc3)CC2=O)cc1 (centres undefined)	-2%	-14%	·	·	1%
CCCC(=O)N(C1CC(C)C(C#N)(C#N)C1(C#N)C#N)N(C)C (centres undefined)	9%	16µM*	-7%	22%	2µM*
COc1ccc(-c2cn3c(n2)sc2cc(C(=O)Nc4c(C)cccc4C)ccc23)cc1	1%	-17%	·	·	-2%
COc1ccc([C@]23Cc4ccccc4C(O2)c2c(c4ccc(OC)cc4oc2=O)O3)cc1	?	·	·	-44%[11.4 µM]	?
COc1cc(/C=N/n2cc(-c3ccccc3)[nH]c2=S)cc(OC)c1O	-8%	10%	67%	-32%	3%
Cc1ccc(CSCCNC(=O)C2CCN(S(=O)(=O)Cc3ccccc3)CC2)cc1	-3%	-15%	·	·	-8%
